The values below come from PubChem BioAssay AID485290 (National Center for Advancing Translational Sciences (NCATS), 2010).

Values joined by “and” are separate entries in the source; they are usually repeats but may differ in a detail not shown here. Identical values can stand only once. Out of some 350,000 compounds screened, about 990 (0.28%) were called active. Not shown: some 2% with an inconclusive outcome. The call rests on the fitted dose curve; in most records, active means well fitted inhibition curve with a large enough effect; inconclusive means small, poorly fitted or top-dose-only effect; inactive means no such curve, though single readings can be large or run the other way. The sample as a whole holds a higher share of actives than the screen did. Where a structure was tested more than once in an assay, its records may differ in their call.
On the % scale 0 is the no-effect control and ±100 the full control effect; potency means the concentration at half of the fitted maximal effect.

The test deals with Tyrosyl-DNA phosphodiesterase 1 (Homo sapiens) (UniProt Q9NUW8). The test is described as follows: qHTS Assay for Inhibitors of Tyrosyl-DNA Phosphodiesterase (TDP1). Further: nearly all actives have a fitted effect of over 40% in size. Conditions: recombinant TDP1, AlphaScreen DNA substrate cleavage; series mostly up to 130 µM; activity change, negative = inhibition: at the top concentration. The text has this: NIH Molecular Libraries Probe Production Network [MLPCN]
Chain of Tyrosyl-DNA phosphodiesterase 1 (Homo sapiens) (Q9NUW8 whole entry, looked up): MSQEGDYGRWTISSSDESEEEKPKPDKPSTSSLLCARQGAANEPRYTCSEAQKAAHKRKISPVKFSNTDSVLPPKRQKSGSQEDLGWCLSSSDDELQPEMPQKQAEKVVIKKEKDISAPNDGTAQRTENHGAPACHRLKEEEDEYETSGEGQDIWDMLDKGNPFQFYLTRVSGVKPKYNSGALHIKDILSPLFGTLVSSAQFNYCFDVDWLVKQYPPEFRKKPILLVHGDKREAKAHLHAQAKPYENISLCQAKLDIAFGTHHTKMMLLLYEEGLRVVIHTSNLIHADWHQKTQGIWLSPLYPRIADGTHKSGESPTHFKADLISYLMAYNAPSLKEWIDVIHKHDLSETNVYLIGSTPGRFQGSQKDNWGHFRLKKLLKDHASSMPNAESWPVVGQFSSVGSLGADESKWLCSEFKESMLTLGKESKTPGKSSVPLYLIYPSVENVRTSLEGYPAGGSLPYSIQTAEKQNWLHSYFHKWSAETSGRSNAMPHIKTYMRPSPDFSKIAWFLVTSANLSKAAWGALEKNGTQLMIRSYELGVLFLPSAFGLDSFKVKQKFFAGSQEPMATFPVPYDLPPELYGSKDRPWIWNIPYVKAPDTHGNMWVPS
NIH Chemical Genomics Center [NCGC]
Assay Provider: Yves Pommier and Christophe Marchand, National Cancer Institute
Assay Title: qHTS Assay for Inhibitors of Tyrosyl-DNA Phosphodiesterase (TDP1); further: nearly all actives have a fitted effect of over 40% in size
Human tyrosyl-DNA phosphodiesterase I (Tdp1) is a rational anticancer target because this enzyme is involved in the repair of DNA lesions created by the trapping of human DNA topoisomerase I (Top1) following treatment by anticancer agents such as camptothecins. Recombinant Tdp1 was expressed and purified from E. coli in the laboratory (Anthony et al, Nucleic Acids Research, 2007, Vol. 35, 4474-4484). A Tdp1 DNA substrate bearing a 5' biotin and a 3' phospho-tyrosine was obtained by custom synthesis. This oligonucleotidic DNA substrate was subsequently coupled to a fluorescein isothiocyanate (FITC) group via the free amino group present on the phospho-tyrosine. Tdp1 was screened against the NCGC small molecule library using the AlphaScreen (AS) detection method in which a streptavidin donor AS bead is bound at the 5' end and an anti-FITC AS acceptor bead is bound at the 3' end of the DNA oligonucleotidic substrate. In the presence of Tdp1, the enzyme cleaves the tyrosine-FITC group, leaving a 3' end phosphate on the DNA substrate. This cleavage reaction results in a loss of signal in AS.
[1] 3 ul of buffer is dispensed in columns 3 & 4 as negative control (no enzyme and maximum signal),
[2] 3 ul of enzyme (1 nM final) is dispensed in columns 1,2, 5-48,
[3] 1 ul of substrate (15 nM final) is dispensed throughout the plate,
[4] 1 ul of AS donor/acceptor bead mix (10 ug/ml final) is dispensed throughout the plate
3 ul of Tdp1 enzyme is dispensed to 1536-well Kalypsys black solid bottom plates. Compounds and controls (23 nl) are transferred via Kalypsys Pin Tool. The plates are incubated for 15 min at room temperature, and then 1 ul of substrate is added to start the reaction. After 5 min incubation at room temperature, 1 ul of AS donor/acceptor bead mix is added and the plates are further incubated for 10 min at room temperature. The detection is then performed on a PerkinElmer Envision reader.
On the technique in general: qHTS replaces the single test concentration by a dilution series.
Consider `CC(C)Nc1nc(Cl)nc(NC(C)C)n1`, for which the Potency entry was “inactive and 28.2 µM (active)”.
On to `CCC(CCC(C)C1CCC2C3CC=C4CC(O)CC[C@@]4(C)C3CC[C@@]12C)C(C)C` (stereo not given in full), for which the “activity change, negative = inhibition” value was 5.38% (inactive).
Turning to `CC(C)(O/N=C(\C(=O)N[C@@H]1C(=O)N2C(C(=O)[O-])=C(C[n+]3ccccc3)CS[C@@H]12)c1csc(N)n1)C(=O)O`, the Potency is 12.6 µM (active).
Consider `CCCCC/C=C\C/C=C\C/C=C\CCCCCCC(=O)NCCO`, for which the Potency result is “inactive”.
Turning to `CC(=O)[O][Sn]([c]1ccccc1)([c]1ccccc1)[c]1ccccc1`, the “activity change, negative = inhibition” value was 6.23% (inactive).
Consider `CCCCC/C=C\C/C=C\C/C=C\C/C=C\CCCCCC(=O)NCCO`, for which the Potency result is “inactive and 39.8 µM (active)”.
The same measure, in the same setting: the entry for `O=NO` is “inactive”.
`C=CC#N`: the “activity change, negative = inhibition” value was -7.61% (inactive).
As for `O=C1CCc2cccc3c2N1CC3`, the “activity change, negative = inhibition” value is 4.92% (inactive).
`S=P(c1ccccc1)(c1ccccc1)c1c(-c2ccccc2)[nH]c2ccccc12`: the “activity change, negative = inhibition” value is 1.74% (inactive).
`O=C(O)c1cc[c]([Sb](=[O])([OH])[OH])cc1[N+](=O)[O-]`: the Potency was 1.58 µM (active).
In the case of `C[C@@H]1C[C@H]2CC[C@H](O2)[C@H](C)C(=O)O[C@@H](C)C[C@@H]2CC[C@@H](O2)[C@@H](C)C(=O)O[C@H](C)C[C@H]2CC[C@H](O2)[C@H](C)C(=O)O[C@@H](C)C[C@@H]2CC[C@@H](O2)[C@@H](C)C(=O)O1`, the “activity change, negative = inhibition” value was 8.2% (inactive).
Consider `CC(=O)CC(C)C`, for which the “activity change, negative = inhibition” value is 15.5% (inactive).
For the compound `CC(CCC(=O)O)C1CCC2C3C(O)C[C@@H]4CC(O)CC[C@@]4(C)C3CC[C@@]12C` (stereo not given in full), the Potency entry was “inactive”.
In the case of `CCCCCCCCCCCCN=C(N)N`, the “activity change, negative = inhibition” value is 0.984% (inactive).
Consider `CN1[C@H]2CC(OC(=O)[C@@H](CO)c3ccccc3)C[C@H]1[C@H]1O[C@H]12` (stereo not given in full), for which the activity change, negative = inhibition is 5.13% [at 21 µM] (inactive).
`Cc1cccc2c3c(ccc12)C1=C(C(=O)C3=O)C(C)CO1` (stereo not given): the “activity change, negative = inhibition” value is 22.4% (inactive).
On the same count and under the same terms, the figure for `CN(C)C[C@H]1CCCC[C@]1(O)c1cccc(O)c1` is -0.328% (inactive).
On the same count and under the same terms, in the case of `Nc1ccc(-c2ccc(N)c(N)c2)cc1N` it was 19.3% (inactive); in that of `CCN(CC)c1nc(C)cc(OP(=S)(OC)OC)n1`, 8.2% (inactive).
